PubChem BioAssay (EPA / NIEHS)
Active and inactive are the calls of the source. Rule for the calls: active = hit-call score of the fitted dose curve at least 0.9, where 1 is the maximum; inactive = score below 0.9.

Columns and labels:
[1] = read-out: Intercellular Adhesion Molecule 1 (ICAM1), ICAM1 (gene 3383); experiment: BSK_BE3C_ICAM1: BioMAP Diversity Plus: BE3C Assay for Intercellular Adhesion Molecule 1 (ICAM1) Biomarker Activity (AID 2284278); details: primary human bronchial epithelial cells;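 note: cell-surface ICAM-1 protein level quantified by ELISA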
How it was run: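 Measured by ELISA: ICAM-1 expressed by primary human bronchial epithelial cells 24 h after compound treatment, with upward-direction fitting versus DMSO vehicle.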

[2] = read-out: Interferon-inducible T-cell alpha chemoattractant (ITAC), CXCL11 (gene 6373); experiment: BSK_BE3C_ITAC: BioMAP Diversity Plus: BE3C Assay for Interferon-inducible T-cell alpha chemoattractant (ITAC) Biomarker Activity (AID 2284279); details: primary human bronchial epithelial cells
How it was run: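 BE3C cells (human primary bronchial epithelium), 24 h compound exposure, I-TAC by ELISA, DMSO = negative control/baseline, positive fitting direction.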

[3] = read-out: Interleukin-8 (IL8), CXCL8 (gene 3576); experiment: BSK_BE3C_IL8: BioMAP Diversity Plus: BE3C Assay for Interleukin-8 (IL8) Biomarker Activity (AID 2284280); details: primary human bronchial epithelial cells
How it was run: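 Primary human bronchial epithelial cells (BE3C system) exposed 24 h; IL-8 measured by ELISA and fitted in positive direction versus DMSO. Overt cytotoxicity assessed by SRB total-protein staining in parallel cultures.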

[4] = read-out: Epidermal growth factor receptor (EGFR), EGFR (gene 1956); experiment: BSK_BE3C_EGFR: BioMAP Diversity Plus: BE3C Assay for Epidermal growth factor receptor (EGFR) Biomarker Activity (AID 2284281); details: primary human bronchial epithelial cells
How it was run: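 Human primary bronchial epithelial cells (BE3C system) dosed with chemicals; EGFR measured by ELISA at 24 h, fitted in the positive direction relative to DMSO. Cytotoxicity tracked in parallel cultures by SRB total-protein staining.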

KRT18 (gene 3875) = experiment: BSK_BE3C_Keratin818: BioMAP Diversity Plus: BE3C Assay for Keratin 818 Biomarker Activity (AID 2284282); details: primary human bronchial epithelial cells
How it was run: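 BE3C: human bronchial epithelial primary cells, 24 h exposure, Keratin 8/18 ELISA; DMSO = negative control/baseline; cytotoxicity by parallel SRB stain (0.1% SRB after 10% TCA fixation, 560 nm).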

[5] = read-out: Matrix Metallopeptidase 9 (MMP9), MMP9 (gene 4318); experiment: BSK_BE3C_MMP9: BioMAP Diversity Plus: BE3C Assay for Matrix Metallopeptidase 9 (MMP9) Biomarker Activity (AID 2284283); details: primary human bronchial epithelial cells
How it was run: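 ELISA read-out of MMP-9 after 24 h compound exposure of human lung bronchial epithelial primary cells (BE3C). Fit in gain direction vs DMSO negative control; total protein by SRB in parallel cultures flagged overt cytotoxicity.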

[6] = read-out: Plasminogen activator inhibitor-1 (PAI1), SERPINE1 (gene 5054); experiment: BSK_CASM3C_PAI1: BioMAP Diversity Plus: CASM3C Assay for Plasminogen activator inhibitor-1 (PAI1) Biomarker Activity (AID 2284284); details: primary human coronary artery smooth muscle cells;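 note: PAI-1 protein level measured by ELISA 24 h after dosing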
[7] = read-out: Monocyte Chemoattractant Protein-1 (MCP1), CCL2 (gene 6347); experiment: BSK_hDFCGF_MCP1: BioMAP Diversity Plus: hDFCGF Assay for Monocyte Chemoattractant Protein-1 (MCP1) Biomarker Activity (AID 2284285); details: primary human foreskin fibroblasts
How it was run: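 Human foreskin fibroblasts (hDFCGF system) were exposed to compound and secreted MCP-1 was measured by ELISA after 24 hours. Activity was fitted relative to DMSO. Cytotoxicity was checked by SRB total-protein staining in parallel cultures.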

[8] = read-out: Intercellular Adhesion Molecule 1 (ICAM1), ICAM1 (gene 3383); experiment: BSK_hDFCGF_ICAM1: BioMAP Diversity Plus: hDFCGF Assay for Intercellular Adhesion Molecule 1 (ICAM1) Biomarker Activity (AID 2284287); details: primary human foreskin fibroblasts
How it was run: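 Primary human foreskin fibroblasts (hDFCGF system) dosed with chemical; ICAM-1 quantified by ELISA at 24 h relative to DMSO. Parallel SRB total-protein staining to assess overt cytotoxicity.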

[9] = read-out: TIMP metallopeptidase inhibitor 2 (TIMP2), TIMP2 (gene 7077); experiment: BSK_hDFCGF_TIMP2: BioMAP Diversity Plus: hDFCGF Assay for TIMP metallopeptidase inhibitor 2 (TIMP2) Biomarker Activity (AID 2284289); details: primary human foreskin fibroblasts
How it was run: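 Primary human foreskin fibroblasts in the hDFCGF system, dosed for 24 h; TIMP-2 level measured by ELISA, fitted in the positive direction against DMSO; cytotoxicity checked in parallel by sulforhodamine B total protein staining.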

[10] = read-out: Thrombomodulin, THBD (gene 7056); experiment: BSK_LPS_Thrombomodulin: BioMAP Diversity Plus: LPS Assay for Thrombomodulin Biomarker Activity (AID 2284296)
How it was run: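 Human umbilical vein endothelial cells co-cultured with PBMC and stimulated with LPS; cell-surface thrombomodulin measured by ELISA 24 hours after compound. Gain or loss versus DMSO; cytotoxicity checked by SRB staining in parallel cultures.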

[11] = BSK_MyoF_SRB: Viability Assessment in the BioMAP Diversity Plus: MyoF Assay (AID 2284267); details: primary human lung fibroblasts;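 note: total protein by SRB absorbance in parallel cultures as cytotoxicity measure; cells assessed 24 h after compound addition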
How it was run: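 Cytotoxicity in primary human lung fibroblasts is gauged by SRB total-protein staining 24 h after dosing, with DMSO as the negative control.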

[12] = read-out: Matrix Metallopeptidase 1 (MMP1), MMP1 (gene 4312); experiment: BSK_MyoF_MMP1: BioMAP Diversity Plus: MyoF Assay for Matrix Metallopeptidase 1 (MMP1) Biomarker Activity (AID 2284268); details: primary human lung fibroblasts
How it was run: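 Cells: human lung fibroblasts. Exposure: 24 h chemical dosing. Detection: ELISA for MMP1. Analysis: upward fitting against DMSO negative control.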

[13] = read-out: TIMP metallopeptidase inhibitor 1 (TIMP1), TIMP1 (gene 7076); experiment: BSK_MyoF_TIMP1: BioMAP Diversity Plus: MyoF Assay for TIMP metallopeptidase inhibitor 1 (TIMP1) Biomarker Activity (AID 2284269); details: primary human lung fibroblasts
How it was run: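 Fibroblasts from human lung are dosed with chemical, cultured 24 h, and assayed for TIMP-1 by ELISA. Increases over the DMSO baseline are scored, with SRB total-protein staining run in parallel for cytotoxicity.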

[14] = IUF_NPC2c_oligodendrocyte_migration_120hr: Leibniz Research Institute for Environmental Medicine (IUF) 120-hour Neural Progenitor Cell Migration Assay for Oligodendrocyte Migration (NPC2c) (AID 2284297);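 note: O4-positive oligodendrocyte migration distance divided by radial glia migration distance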
How it was run: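 hNPC spheres (GW 16-19 cortex), PDL/laminin, DMEM/F12 3:1 + 1% N2, 37C. Dosing day 0–5, half feed day 3, DMSO ≤0.1%. Fixed 120 h; O4 ICC + Hoechst, HCI. Readout: mean oligodendrocyte distance from sphere edge / radial glia distance.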

[15] = IUF_NPC2a_radial_glia_migration_120hr: Leibniz Research Institute for Environmental Medicine (IUF) 120-hour Neural Progenitor Cell Migration Assay for Radial Glia Migration (NPC2a) (AID 2284298)
How it was run: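 Hoechst-stained nuclei imaged at 120 h; algorithm maps sphere core by densest nuclei, sets migration edge at density threshold, gives radial glia migration distance (um) per well vs DMSO. hNPC spheres (0.3 mm), PDL/laminin, DMEM/F12 3:1 + 1% N2.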

[16] = IUF_NPC2a_radial_glia_migration_72hr: Leibniz Research Institute for Environmental Medicine (IUF) 72-hour Neural Progenitor Cell Migration Assay for Radial Glia Migration (NPC2a) (AID 2284299)
How it was run: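 Migration out of plated human neural progenitor spheres is scored at 72 h as the distance in um from the sphere core edge to the edge of the migration area. Values are the mean of four manual measurements per well, normalised to DMSO.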

[17] = IUF_NPC2b_neuronal_migration_120hr: Leibniz Research Institute for Environmental Medicine (IUF) 120-hour Neural Progenitor Cell Migration Assay for Neuron Migration (NPC2b) (AID 2284300)
How it was run: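 hNPC spheres, PDL/laminin, DMEM:F12 3:1 + 1% N2, 37C/5% CO2; 7 concentrations + solvent control (DMSO ≤0.1%), 5 d exposure, half-feed day 3. Fix 120 h, TUBB3 ICC, HCI: mean neuron migration distance ÷ glia distance.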

[18] = IUF_NPC3_neuronal_differentiation_120hr: Leibniz Research Institute for Environmental Medicine (IUF) 120-hour Neuronal Differentiation Assay (NPC3) (AID 2284301)
How it was run: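 Human fetal (GW 16-19) neural progenitor spheres (0.3 mm) plated on poly-D-lysine/laminin in N2 differentiation medium, exposed 120 h at 37C with half-medium renewal day 3; 7 concentrations. TUBB3+ cells as % of Hoechst nuclei, CNN-identified; DMSO baseline.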

[19] = IUF_NPC4_neurite_length_120hr: Leibniz Research Institute for Environmental Medicine (IUF) 120-hour Neuronal Morphology Assay for Neurite Length (NPC4) (AID 2284302)
How it was run: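 Human fetal neural progenitor spheres (0.3 mm) plated on poly-D-lysine/laminin in N2 differentiation medium, exposed from day 0 for 120 h with half-medium refresh at day 3, 37C. Mean neurite length (um) of TUBB3-positive neurons from skeletonized immunostaining images; DMSO ≤0.1%.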

Measured: AC50

CCCCOC(=O)COC(=O)c1ccccc1C(=O)OCCCC
inactive: [1] | [2] | [3] | [4] | KRT18 (gene 3875) | [5] | [6] | [7] | [8] | [9] | [10] inactive [primary human HUVEC with PBMC]

c1ccc2sc(SNC3CCCCC3)nc2c1
inactive: [11] | [12] | [13]

CC(C)[C@@H](Nc1ccc(C(F)(F)F)cc1Cl)C(=O)OC(C#N)c1cccc(Oc2ccccc2)c1 (stereo not given in full)
inactive: [14] | [15] | [16] | [17] | [19]
active: [18] 1.92 µM

CCOCn1c(-c2ccc(Cl)cc2)c(C#N)c(Br)c1C(F)(F)F
active: [15] 63.4 µM | [16] 36.6 µM | [17] 35.4 µM | [18] 5.42 µM | [19] 14.4 µM
inactive: [14]

O=S1OC[C@@H]2[C@H](CO1)[C@]1(Cl)C(Cl)=C(Cl)[C@@]2(Cl)C1(Cl)Cl (stereo not given in full)
inactive: [14] | [15] | [16] | [17] | [18] | [19]

CCOC(=O)CC(=O)CCl
inactive: [11] | [12] | [13]

NC(=O)CCl
inactive: [11] | [12] | [13]

O=S(=O)(C(Cl)(Cl)Cl)C(Cl)(Cl)Cl
active: [11] 3.81 µM | [12] 7.05 µM | [13] 2.93 µM

Cc1cccc(OP(=O)(Oc2cccc(C)c2)Oc2cccc(C)c2)c1
inactive: [11] | [12] | [13]

Cc1ccccc1OP(=O)(Oc1ccccc1C)Oc1ccccc1C
inactive: [12] | [14] | [16] | [17] | [18] | [19]
active: [11] 12.8 µM | [13] 20 µM | [15] 10 µM

Oc1cccc(-c2ccccc2)c1
active: [11] 31.1 µM | [12] 31.2 µM
inactive: [13]

Oc1ccc(Cc2ccc(O)cc2)cc1
inactive: [11] | [12] | [13]

Cc1cc(Cl)ccc1N
inactive: [11] | [12] | [13]

O=[N+]([O-])c1ccc(Nc2ccccc2)cc1
inactive: [11] | [12] | [13]
